Most compounds without a hit are left out; they make up all but 1.8% or so of the library.
PME-1 primary = blocks human protein phosphatase methylesterase 1 | Q9Y570 | recombinant PME-1, FP-Rh probe fluorescence polarization | 320,000 tested, 0.53% active | inhibition, % at 5.9 µM | AID 2130;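 active means inhibition above the campaign mean of all compounds plus 3 SD, cut at about 26% in these data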;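 further: competitive labeling of PME-1 active site by serine hydrolase directed probe; 0% = PME-1 with DMSO and 100% = wells lacking PME-1 enzyme; inhibitors block probe labeling so polarization falls and inhibition rises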
GSTO1 counter = blocks human GSTO1 in RBBP9 counter-screen. recombinant GSTO1, activity-based probe fluorescence polarization. inhibition, % at 5.96 µM. 300,000 tested, 1.1% active. P78417;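 active means inhibition above the campaign mean inhibition plus 3 SD, cut at about 35% in these data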;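 further: 0% = GSTO1-1 with DMSO and 100% = wells lacking GSTO1-1 enzyme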
Fam108B counter = Fam108B inhibition, counter-screen for RBBP9 inhibitors; inhibition, % at 9.51 µM; AID 1947; recombinant Fam108B, FP-Rh probe fluorescence polarization; 300,000 tested, 0.33% active;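 active means inhibition above the screen mean inhibition plus 3 SD, computed separately per campaign, cut at about 18% in these data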;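 further: inhibitors lower polarization as less probe binds the enzyme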
LYPLA1 inh = counter-screen for PME1 inhibitors: inhibitors of human LYPLA1. recombinant LYPLA1, FP-Rh probe fluorescence polarization. O75608. 320,000 tested, 0.16% active. AID 2174. inhibition, % at 5.9 µM;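 active means inhibition above the mean of all tested compounds plus 3 SD, set per campaign, cut at about 14% in these data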;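 further: inhibitors block serine hydrolase probe labeling of LYPLA1 so polarization falls; 0% = enzyme with DMSO and 100% = wells lacking LYPLA1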
PAD4 inh = inhibitors of human PAD4 | 330,000 tested, 0.41% active | inhibition, % at 6.36 µM | AID 485272 | Q9UM07 | recombinant PAD4, RCA probe fluorescence polarization;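 active means percent inhibition above a cutoff equal to the mean of all tested compounds plus 3 SD, cut at about 15% in these data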;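 further: 0% = PAD4 with RCA probe and DMSO and 100% = probe without PAD4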
Target sequence (Q9UM07 whole entry, looked up): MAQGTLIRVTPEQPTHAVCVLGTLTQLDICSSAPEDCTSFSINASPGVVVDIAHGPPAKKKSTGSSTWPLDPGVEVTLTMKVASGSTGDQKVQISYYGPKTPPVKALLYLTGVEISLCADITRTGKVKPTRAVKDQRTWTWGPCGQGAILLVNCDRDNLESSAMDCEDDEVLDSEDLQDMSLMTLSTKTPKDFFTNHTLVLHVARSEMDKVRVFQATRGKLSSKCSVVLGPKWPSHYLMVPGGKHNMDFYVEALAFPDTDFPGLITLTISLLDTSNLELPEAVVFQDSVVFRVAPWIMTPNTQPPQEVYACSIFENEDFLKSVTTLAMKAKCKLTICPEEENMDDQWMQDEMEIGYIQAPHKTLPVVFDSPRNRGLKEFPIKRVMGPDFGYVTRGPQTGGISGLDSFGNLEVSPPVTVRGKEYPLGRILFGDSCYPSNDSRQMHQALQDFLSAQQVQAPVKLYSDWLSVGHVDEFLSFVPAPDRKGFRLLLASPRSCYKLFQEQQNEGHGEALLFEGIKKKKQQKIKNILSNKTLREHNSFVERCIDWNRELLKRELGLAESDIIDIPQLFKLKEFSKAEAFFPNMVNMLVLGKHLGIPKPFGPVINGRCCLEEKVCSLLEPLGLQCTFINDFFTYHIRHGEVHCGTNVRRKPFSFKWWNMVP
LYPLA2 counter = counter-screen for PME1 inhibitors: inhibitors of human LYPLA2; O95372; recombinant LYPLA2, FP-Rh probe fluorescence polarization; inhibition, % at 5.9 µM; 320,000 tested, 0.38% active; AID 2177;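 active means inhibition above the screen-wide mean plus 3 SD, limit set per campaign, cut at about 26% in these data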;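 further: 0% = LYPLA2 with DMSO and 100% = wells lacking LYPLA2 enzyme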
An asterisk follows results filed as active; / = no result shown.

SMILES | PME-1 primary | GSTO1 counter | Fam108B counter | LYPLA1 inh | PAD4 inh | LYPLA2 counter
Cc1ccc(S(=O)(=O)NN2C(=O)/C(=C/c3cccs3)SC2=S)cc1 | -2 | 37* | -1 | -2 | -9 | -5
Cc1ccc(N/C=C2\C(=O)C3(C)CCC2C3(C)C)cc1C (centres undefined) | 3 | 11 | 1 | 0 | -9 | -1
COc1ccc(S(=O)(=O)N(C)C[C@H]2Oc3c(NS(=O)(=O)c4ccc(F)cc4)cccc3C(=O)N([C@H](C)CO)C[C@@H]2C)cc1 | / | / | / | / | -5 | /
Cc1[nH]n(-c2ccccc2)c(=O)c1N=Nc1nccs1 | 2 | 15 | 3 | 2 | -1 | 8
COc1ccc(C(=O)NC(=S)Nc2ccc(NC(=O)c3ccco3)cc2)cc1[N+](=O)[O-] | -6 | 2 | -7 | -1 | -1 | 6
O=C(Cn1c(NCCO)nc2ccccc21)c1ccc(F)cc1 | 4 | 3 | 7 | 5 | -1 | 6
COc1cccc(CNC(=O)C(CC(C)C)NC(=O)c2ccccc2C)c1 (centres undefined) | -11 | -4 | 0 | 1 | -8 | 9
COCCn1cnnc1SCC(=O)Nc1ccc(N2CCCCC2)cc1 | -2 | / | / | 0 | 0 | -3
O=C(CN1CCN(c2ccc(O)cc2)CC1)Nc1ccc(S(=O)(=O)N2CCCC2)cc1 | / | / | / | / | -2 | /
COc1ccc(N2CCN(c3ncnc4c3[nH]c3ccccc34)CC2)cc1 | 32* | 1 | 13 | 5 | -1 | 10
CCN1C(=O)CC(NC2CCN(C(=O)c3ccc(F)cc3)CC2)C1=O (centres undefined) | 3 | 0 | -3 | -4 | 0 | -2
CC1OC2(C)OC(=N)C1(C#N)C(C#N)(C#N)C2c1ccccc1 (centres undefined) | 16 | 10 | 14 | 11 | 25* | 15
CCOc1ccc(CN(CC)C(=O)Cc2c[nH]c3ccccc23)cc1OC | 2 | 4 | -4 | 0 | 1 | 8
Oc1ccc(C2C[C@H]3CC[C@@H]2C3)cc1O (some centres undefined) | 10 | 42* | 5 | -2 | -6 | -2
O=C1c2ccccc2-c2cccc(C(=O)N3CCCCC3)c21 | 7 | 7 | 1 | 1 | 2 | 1
O=C(CCl)Nc1cn(-c2ccccc2)nc1-c1ccccc1 | -2 | 51* | -6 | -4 | 4 | -6
Cc1onc(-c2ccccc2)c1C(=O)NC1CCC(C)CC1 (centres undefined) | 2 | / | / | 1 | -2 | 4
COC(=O)N1C(=O)[C@](c2ccccc2)(C2CCCC2)N1C(=O)OC | 70* | 2 | -3 | 3 | -2 | -6
Oc1ccc(O)cc1 | -2 | 56* | -4 | 0 | -2 | 2
CCN(CC)S(=O)(=O)c1cc(NC(=O)C(C)N2CCN(c3ccccn3)CC2)ccc1C (centres undefined) | 29* | 12 | 3 | 1 | -1 | 1
O=C(NC1CCCN(C2Cc3ccccc3C2)C1)c1ccc(F)cc1Cl (centres undefined) | 0 | 5 | -3 | 1 | 4 | 3
CCOC(=O)C1=C(C)OC2(O)c3ccccc3C(=O)C12O (centres undefined) | 1 | 74* | 2 | 3 | -15 | -2
COc1ccc(S(=O)(=O)N2CCN(C(c3ccccc3)c3ccccc3)CC2)cc1NC(C)=O | 2 | 5 | 5 | 1 | -1 | -13
Cc1cc(SCC(=O)N/N=C/c2ccc(O)c(O)c2O)c(C)cc1Br | 31* | 18 | 10 | -18 | 4 | -6
Cc1ccc2sc(NNC(=O)c3cc(=O)c4ccccc4o3)nc2c1C | 46* | 9 | 9 | -2 | -5 | 6
SMILES | PME-1 primary | GSTO1 counter | Fam108B counter | LYPLA1 inh | PAD4 inh | LYPLA2 counter
Nc1c(C(=O)Nc2ccc(F)cc2)sc2nc(-c3ccco3)ccc12 | 58* | 9 | 10 | -14 | -8 | -13
CNC(=O)/C(C#N)=C/c1c(N2CCCCCC2)nc2ccccn2c1=O | 0 | 4 | 0 | -6 | -1 | -7
N#CCC(=O)Nc1ccc(C(=O)OCC(=O)Nc2ccccc2Sc2ccccc2)cc1 | 34* | -35 | 6 | -13 | -2 | 2
COc1ccc(N2CCN(S(=O)(=O)CCNC(=O)C3CC(=O)N(c4ccccc4)C3)CC2)cc1 (centres undefined) | -2 | -3 | -2 | 5 | 1 | -2
N#CCc1cnc2ccccc2n1 | 22 | 36* | 10 | 3 | -1 | 4
NNc1nc2cc3c(cc2s1)OCCO3 | 39* | 17 | 8 | -1 | -3 | -3
CC(CCc1ccccc1)NC(=O)CN1CCSc2ccccc21 (centres undefined) | 14 | 36* | 2 | -3 | -7 | -6
COc1ccc([C@H]2CC(=O)C=C(c3ccc(C(=O)O)cc3)C2)cc1OC | 3 | / | / | -1 | 3 | -2
O=C1C(=O)c2ccccc2C(O)=C1c1ccccc1F | 0 | -5 | 3 | 4 | -5 | 9
CCC(C)Nc1nc(N)c([N+](=O)[O-])c(Nc2cc(OC)ccc2OC)n1 (centres undefined) | 28* | -7 | 5 | 1 | 0 | -7
CC1=C(C)/C(=N\OS(=O)(=O)c2ccccc2)C=CC1=O | 0 | 35* | 1 | 0 | 2 | 0
Cc1ccc(O)c(NC(=O)c2noc(C(C)C)c2[N+](=O)[O-])c1 | 7 | 35* | 1 | -4 | 0 | 10
CCOC(=O)N1CCN(c2cc(NCCC(=O)O)c3c4c(onc24)-c2ccccc2C3=O)CC1 | 16 | 60* | 6 | 2 | 7 | -3
NS(=O)(=O)c1ccc(NC(=O)COC(=O)c2ccc([N+](=O)[O-])s2)cc1 | 8 | 44* | 5 | -1 | -10 | 7
CC(NC(=O)COC(=O)c1ccc([N+](=O)[O-])s1)c1ccccc1 (centres undefined) | 8 | 44* | 11 | -3 | -10 | 3
CN(Cc1ccccc1)C(=O)COC(=O)COc1ccc(C#N)cc1 | 6 | 2 | 0 | -2 | -8 | 0
Clc1cccc(C2Nc3cccc4cccc(c34)N2)c1 | 1 | 32 | 18 | -11 | 1 | -7
Cc1ccc(SCC2=NN(c3nc(C)cc(C)n3)C(=O)C2)cc1 | 3 | 37* | 0 | 0 | -3 | -1
CCCCN1C(=O)C(=O)N(CC(=O)Nc2sc(C)c(C)c2C(=O)OC)C1=O | 2 | / | / | -2 | 1 | 0
COc1ccccc1N1CCN(C(=O)c2ccc(-c3ccc(Cl)cc3)o2)CC1 | 1 | / | / | -3 | -2 | -2
Oc1ccc(Br)cc1-c1nc2cnccn2c1NC1CCCC1 | 26* | 3 | 10 | 0 | -3 | -3
Cc1ccc2sc(NNC(=O)c3cc(-c4cccs4)nc4ccccc34)nc2c1C | -7 | -3 | -6 | -9 | -3 | -14
O=C(NCCc1ccccc1)C(c1cccs1)N(C(=O)CCl)c1ccc(Cl)cc1 (centres undefined) | 1 | 103* | 1 | 2 | 14 | -3
COc1ccc(NC(=O)CSc2nc(C)c3c(c2C#N)CCCC3)cc1 | 2 | -1 | 0 | 3 | -2 | 13
COc1cc2c(cc1NC(=O)c1cccnc1)oc1ccccc12 | 28* | -9 | 14 | -5 | -1 | 5
O=C1CC(c2ccccc2)Oc2cc(O)cc(O)c21 (centres undefined) | 5 | 12 | -1 | -3 | 5 | 9

High-throughput results as filed in PubChem BioAssay.
